SMILES strings stand for the structures.

One experiment is described as follows: sensitizers of A549 cells to miR-34 induction, primary screen, imaging, A549 dox-inducible miR-34, nuclei and caspase counts (AID 1347080). Also: test concentration not given here. Particulars: A549 miR-34 inducible, Hoechst nuclei count, 48 h; measured here: total cells with miR-34 induction; stronger effect = lower value.
For `O=C(O)CCCCCCCCCCCNC(=O)NC1CCCCC1`, the cell count came to 5580.

Regarding `CCCCC/C=C\C/C=C\C/C=C\CCCCCCC(=O)OC`, the cell count worked out at 6440.

For `CC/C=C\C/C=C\C/C=C\CCCCCCCC(=O)N[C@@H](Cc1ccc(O)cc1)C(=O)O`, the cell count was found to be 5060.

As to `CC(C)OC(=O)CCC/C=C\C[C@@H]1[C@@H](/C=C/[C@@H](O)CCc2ccccc2)[C@H](O)C[C@@H]1O`, the cell count turned out to be 5640.

Turning to `CC(C)Oc1ccc(Cc2ccc(NC3=NCCN3)cc2)cc1`, the cell count stood at 5900.

As to `CCCCCC(=O)/C=C/[C@@H]1[C@@H](CCCCCCC(=O)O)[C@@H](O)C[C@H]1O`, the cell count worked out at 5670.

Regarding `CCCCCC(=O)CC[C@@H]1[C@@H](C/C=C\CCCC(=O)OC(C)C)[C@@H](O)C[C@H]1O`, the cell count stood at 6190.

For the compound `O=C(O)CCC/C=C\C[C@@H]1[C@@H](/C=C/C(=O)COc2cccc(C(F)(F)F)c2)[C@H](O)C[C@@H]1O`, the cell count turned out to be 6020.

Regarding `O=C(O)/C=C/CCCCCCCCC(=O)O`, the cell count stood at 5830.

In the case of `CCCCC[C@H](O)/C=C/[C@@H]1[C@@H](C/C=C\CCCC(=O)NCC)[C@@H](O)C[C@H]1O`, the cell count worked out at 5570.

In the case of `CCCCCCCCCCCCCCCC(=O)OC[C@@H](O)COP(=O)([O-])OCC[N+](C)(C)C`, the cell count came out at 5910.

In the case of `CCCCC[C@H](O)/C=C/[C@@H]1[C@@H](C/C=C\CCCC(=O)OC)[C@@H](O)C[C@H]1O`, the cell count turned out to be 5860.

As to `CC(C)=CCC/C(C)=C/CC/C(C)=C/C(O)P(=O)(O)O` (stereo not drawn), the cell count is 5800.

Turning to `CCCCCCCCC#CCCCCCCCC(=O)c1nc2ncccc2o1`, the cell count stood at 6180.

`CC(C)CCCC(C)NC(C)C` (stereo not drawn): the cell count was determined as 8610.

With `CCCCC[C@H](O)CC[C@@H]1[C@@H](CCCCCCC(=O)O)[C@@H](O)C[C@H]1O`, the cell count came to 6210.

For the compound `O=C(CCC/C=C\C[C@H]1C(=O)C[C@@H](O)[C@@H]1/C=C/[C@@H](O)CCc1ccccc1)NC(CO)CO`, the cell count came to 5500.

`O=C(O)CCCCCC[C@@H]1C(=O)NC(=O)N1CCC(O)C1CCCCC1` (stereo partly drawn): the cell count is 5520.

For `CC(C)CCCC(C)CCCC(C)CCCC(C)CC(=O)O` (stereo not drawn), the cell count is 5990.

As for `O=c1[nH]cc(CO)c(=O)[nH]1`, the cell count is 5770.

In the case of `COc1ccc(C2=N[C@@H](c3ccc(Cl)cc3)[C@@H](c3ccc(Cl)cc3)N2C(=O)N2CCNC(=O)C2)c(OC(C)C)c1`, the cell count amounted to 4290.

Turning to `C/C=C/C(=O)O[C@H](COCCCCCCCCCCCCCCCC)COP(=O)([O-])OCC[N+](C)(C)C`, the cell count came to 4860.

On to `CC(C(=O)Nc1cccc(N=Cc2c(O)ccc3ccccc23)c1)c1ccccc1` (stereo not drawn), for which the cell count amounted to 5970.

Consider `CCCCC/C=C\C/C=C\C/C=C\C/C=C\CCCC(=O)NC[C@]1(C)CCC[C@]2(C)c3ccc(C(C)C)cc3CC[C@@H]12`, for which the cell count came to 5530.

As for `CCCCCC(=O)CC[C@@H]1[C@@H](CCCCCCC(=O)O)[C@@H](O)C[C@H]1O`, the cell count worked out at 6140.

As for `O=C(O)CCCCCC[C@H]1C(=O)NC(=O)N1CCC(O)C1CCCCC1` (stereo partly drawn), the cell count is 6150.

Regarding `CC(C)CCCCCCC/C=C\C(=O)O`, the cell count was 5830.

Consider `CC(C)CCC[C@@H](C)[C@H]1CC[C@H]2[C@@H]3CC(=O)[C@@]4(O)C[C@@H](O)CC[C@]4(C)[C@H]3CC[C@]12C`, for which the cell count came to 5340.

As for `CCOC(=O)c1ccc(N=Nc2ccc(O)c(CC(=O)O)c2)cc1`, the cell count was determined as 6160.

For the compound `CCCCCC(=O)/C=C/C=O`, the cell count turned out to be 5770.

Consider `CCCCC/C=C\C/C=C\CCCCCCCC(=O)OC[C@H](O)CO`, for which the cell count came out at 4490.

Take `COc1ccc2c(c1)c(CC(=O)Nc1cccnc1)c(C)n2C(=O)c1ccc(Cl)cc1`: the cell count worked out at 5760.

As to `Nc1nc2[nH]c(=O)[nH]c2c(=O)[nH]1`, the cell count worked out at 6070.

With `CCCCCCCCCCCCCCCCOC[C@H](COP(=O)([O-])OCCCCCC[N+](C)(C)C)OC(C)=O`, the cell count was determined as 5260.

On to `O=C(CCC/C=C\C[C@@H]1[C@@H](/C=C/[C@@H](O)CCc2ccccc2)[C@H](O)C[C@@H]1O)NC(CO)CO`, for which the cell count worked out at 5210.

Take `C[C@H](CCCO)[C@H]1CC[C@H]2[C@@H]3[C@H](O)C[C@H]4CC(=O)CC[C@]4(C)[C@H]3C[C@H](O)[C@]12C`: the cell count is 4760.

`FC(F)(F)c1ccc(/C=C/c2cc(Cl)cc(Cl)c2)cc1`: the cell count worked out at 5620.

Turning to `C/C(O)=C1\C(=O)[C@@H]2[C@H]3c4c[nH]c5cccc(c45)C[C@H]3C(C)(C)N2C1=O`, the cell count amounted to 2150.

On to `CC(C)(C)OC(=O)Nc1cccc2[nH]ccc12`, for which the cell count was 4970.

The same experiment, now with this note: A549 miR-34 inducible, Hoechst nuclei count, 48 h; measured here: total cells without miR-34 induction.
On to `O=C(O)CCCCCCCCCCCNC(=O)NC1CCCCC1`, for which the cell count is 5790.

As for `CCCCC/C=C\C/C=C\C/C=C\CCCCCCC(=O)OC`, the cell count was 5790.

For `CC/C=C\C/C=C\C/C=C\CCCCCCCC(=O)N[C@@H](Cc1ccc(O)cc1)C(=O)O`, the cell count is 5940.

Take `CC(C)OC(=O)CCC/C=C\C[C@@H]1[C@@H](/C=C/[C@@H](O)CCc2ccccc2)[C@H](O)C[C@@H]1O`: the cell count was 5870.

Take `CC(C)Oc1ccc(Cc2ccc(NC3=NCCN3)cc2)cc1`: the cell count came to 6040.

For the compound `CCCCCC(=O)/C=C/[C@@H]1[C@@H](CCCCCCC(=O)O)[C@@H](O)C[C@H]1O`, the cell count came to 5520.

Take `CCCCCC(=O)CC[C@@H]1[C@@H](C/C=C\CCCC(=O)OC(C)C)[C@@H](O)C[C@H]1O`: the cell count is 6330.

Consider `O=C(O)CCC/C=C\C[C@@H]1[C@@H](/C=C/C(=O)COc2cccc(C(F)(F)F)c2)[C@H](O)C[C@@H]1O`, for which the cell count was determined as 6340.

Regarding `O=C(O)/C=C/CCCCCCCCC(=O)O`, the cell count stood at 5890.

Consider `CCCCC[C@H](O)/C=C/[C@@H]1[C@@H](C/C=C\CCCC(=O)NCC)[C@@H](O)C[C@H]1O`, for which the cell count is 7440.

Take `CCCCCCCCCCCCCCCC(=O)OC[C@@H](O)COP(=O)([O-])OCC[N+](C)(C)C`: the cell count is 5770.

As to `CCCCC[C@H](O)/C=C/[C@@H]1[C@@H](C/C=C\CCCC(=O)OC)[C@@H](O)C[C@H]1O`, the cell count turned out to be 6080.

As to `CC(C)=CCC/C(C)=C/CC/C(C)=C/C(O)P(=O)(O)O` (stereo not drawn), the cell count came out at 5990.

On to `CCCCCCCCC#CCCCCCCCC(=O)c1nc2ncccc2o1`, for which the cell count was determined as 5990.

In the case of `CC(C)CCCC(C)NC(C)C` (stereo not drawn), the cell count worked out at 8670.

Take `CCCCC[C@H](O)CC[C@@H]1[C@@H](CCCCCCC(=O)O)[C@@H](O)C[C@H]1O`: the cell count stood at 7460.

With `O=C(CCC/C=C\C[C@H]1C(=O)C[C@@H](O)[C@@H]1/C=C/[C@@H](O)CCc1ccccc1)NC(CO)CO`, the cell count turned out to be 5910.

In the case of `O=C(O)CCCCCC[C@@H]1C(=O)NC(=O)N1CCC(O)C1CCCCC1` (stereo partly drawn), the cell count was 5460.

Consider `CC(C)CCCC(C)CCCC(C)CCCC(C)CC(=O)O` (stereo not drawn), for which the cell count was 6040.

With `O=c1[nH]cc(CO)c(=O)[nH]1`, the cell count turned out to be 5720.

In the case of `COc1ccc(C2=N[C@@H](c3ccc(Cl)cc3)[C@@H](c3ccc(Cl)cc3)N2C(=O)N2CCNC(=O)C2)c(OC(C)C)c1`, the cell count was found to be 3920.

As for `C/C=C/C(=O)O[C@H](COCCCCCCCCCCCCCCCC)COP(=O)([O-])OCC[N+](C)(C)C`, the cell count stood at 5710.

`CC(C(=O)Nc1cccc(N=Cc2c(O)ccc3ccccc23)c1)c1ccccc1` (stereo not drawn): the cell count worked out at 6150.

Take `CCCCC/C=C\C/C=C\C/C=C\C/C=C\CCCC(=O)NC[C@]1(C)CCC[C@]2(C)c3ccc(C(C)C)cc3CC[C@@H]12`: the cell count turned out to be 5580.

For `CCCCCC(=O)CC[C@@H]1[C@@H](CCCCCCC(=O)O)[C@@H](O)C[C@H]1O`, the cell count came to 6450.

Regarding `O=C(O)CCCCCC[C@H]1C(=O)NC(=O)N1CCC(O)C1CCCCC1` (stereo partly drawn), the cell count came out at 5640.

Consider `CC(C)CCCCCCC/C=C\C(=O)O`, for which the cell count is 5880.

For the compound `CC(C)CCC[C@@H](C)[C@H]1CC[C@H]2[C@@H]3CC(=O)[C@@]4(O)C[C@@H](O)CC[C@]4(C)[C@H]3CC[C@]12C`, the cell count was 6000.

For `CCOC(=O)c1ccc(N=Nc2ccc(O)c(CC(=O)O)c2)cc1`, the cell count was 6490.

For the compound `CCCCCC(=O)/C=C/C=O`, the cell count worked out at 5720.

As for `CCCCC/C=C\C/C=C\CCCCCCCC(=O)OC[C@H](O)CO`, the cell count stood at 6430.

Turning to `COc1ccc2c(c1)c(CC(=O)Nc1cccnc1)c(C)n2C(=O)c1ccc(Cl)cc1`, the cell count amounted to 5780.

For `Nc1nc2[nH]c(=O)[nH]c2c(=O)[nH]1`, the cell count stood at 6740.

Turning to `CCCCCCCCCCCCCCCCOC[C@H](COP(=O)([O-])OCCCCCC[N+](C)(C)C)OC(C)=O`, the cell count is 5770.

Take `O=C(CCC/C=C\C[C@@H]1[C@@H](/C=C/[C@@H](O)CCc2ccccc2)[C@H](O)C[C@@H]1O)NC(CO)CO`: the cell count stood at 5330.

For the compound `C[C@H](CCCO)[C@H]1CC[C@H]2[C@@H]3[C@H](O)C[C@H]4CC(=O)CC[C@]4(C)[C@H]3C[C@H](O)[C@]12C`, the cell count amounted to 5610.

As for `FC(F)(F)c1ccc(/C=C/c2cc(Cl)cc(Cl)c2)cc1`, the cell count worked out at 5570.

Turning to `C/C(O)=C1\C(=O)[C@@H]2[C@H]3c4c[nH]c5cccc(c45)C[C@H]3C(C)(C)N2C1=O`, the cell count is 2100.

In the case of `CC(C)(C)OC(=O)Nc1cccc2[nH]ccc12`, the cell count amounted to 5440.

The values above are taken from PubChem BioAssay.
